The values below come from PubChem BioAssay (NCI).

This is part of a sample that, as a whole, favours compounds with a hit. Of some 83,000 tested, about 20% had one in any assay.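 Plates (96-well) were seeded with cells, treated with compound at one concentration, and incubated for 48 hours before percent growth was determined.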 Active and inactive are the calls of the source. The calls were made as follows: active = growth percent below 10; inactive = the rest.

The subject of the experiment is RPMI-8226 leukemia. The experiment can be described thus: NCI-60 one-dose screen, 48 h (100 = growth as untreated, 0 = no growth, -100 = all killed). To be noted: 10 µM.
For `COC(=O)c1c(C(=O)OC)c2n(c1C)[C@@H]([C@@H](C)[C@H]1CC[C@H]3[C@@H]4CCC5=CC(=O)CC[C@]5(C)[C@H]4CC[C@]13C)SC2`, the growth is -11.5% (active).

In the case of `COc1ccc(C(=O)/C=C/c2cc(C(F)(F)F)cc(C(F)(F)F)c2)cc1S(N)(=O)=O`, the growth is 3.03% (active).

Regarding `CCCn1c(O)c(N=Nc2nc(-c3cc4ccccc4oc3=O)cs2)c2cc(Br)ccc21`, the growth is 97.9% (inactive).

As to `O/N=C(\CSc1nnc(-c2c[nH]c3ccccc23)n1-c1ccccc1)c1ccc(Br)cc1`, the growth was -13.1% (active).

As to `CC(=O)Oc1ccccc1C(=O)Oc1ccc(C(=O)/C=C/c2ccncc2)cc1`, the growth was 13.6% (inactive).

For the compound `CC(=O)C1=C(C)NC(SCC(=O)Nc2ccc(S(=O)(=O)Nc3cc(C)on3)cc2)=NC1c1ccccc1` (configuration not stated), the growth is 99.8% (inactive).

As to `COc1cc2c3c(n(CCCn4ccnc4)c(=O)c2cc1OC)-c1nc2c(cc1C3=O)OCO2`, the growth is 44.3% (inactive).

Consider `O=S(=O)(Nc1ncccn1)c1ccc(-n2c(-c3ccc(Br)cc3)nc(-c3ccccc3)c2-c2ccccc2)cc1`, for which the growth is 33.8% (inactive).

Turning to `COc1ccc(-c2cc(C(=O)N=Nc3c(O)[nH]c4ccc(Br)cc34)c3ccccc3n2)cc1`, the growth was 38.7% (inactive).

With `CCOC(=O)CNC(=O)CN(Cc1ccccc1)C(=O)[C@@]1(C)CCC[C@]2(C)[C@H]3CC4C(C(C)C)=C[C@]3(CC[C@H]21)[C@@H]1C(=O)CCC(=O)[C@H]41`, the growth was 19.8% (inactive).

Consider `O=c1c2ccccc2nc(COc2ccccc2)n1/N=C/c1ccc(F)cc1`, for which the growth is 71.7% (inactive).

Consider `COc1ccc(-c2cc(-c3cc(C(=O)c4ccccc4)n4ccc(C)cc34)nc(N)c2C#N)cc1`, for which the growth was 78.9% (inactive).

With `COc1cc(C2CC(c3ccc(C)cc3)=Nc3c(N)nc(N)nc3N2)ccc1Oc1nc(Nc2ccc(F)cc2)nc(N(C)C)n1` (configuration not stated), the growth is 22.3% (inactive).

Turning to `CC(=O)Nc1ccc(-c2cn(-c3cccc(C(=O)Nc4ccc(F)c(C(F)(F)F)c4)c3)nn2)cn1`, the growth was 66.6% (inactive).

On to `CN(C(=O)c1ccc(C(F)(F)F)cc1C(F)(F)F)c1sc2c(c1C#N)CCC(=O)C2`, for which the growth is 14.3% (inactive).

For `C#CCNC(=O)CCC(=O)OC[C@]12CC[C@@H](C(=C)C)[C@@H]1C1CC[C@@H]3[C@@]4(C)CCCNC(C)(C)[C@@H]4CC[C@@]3(C)[C@]1(C)CC2` (some centres not stated), the growth was -6.58% (active).

On to `COc1ccc2[nH]cc(/C=N/Nc3ccc(Br)cn3)c2c1`, for which the growth is -11.4% (active).

On to `COc1ccc(CN2[C@H](C(=O)NCc3ccc(C(=O)NO)cc3)Cc3c([nH]c4ccccc34)[C@H]2C2CC2)cc1`, for which the growth was 47.3% (inactive).

Regarding `O=c1cc(-c2ccccc2)oc2cc(OCCCCNCc3ccccc3)cc(O)c12`, the growth was -22.6% (active).

For the compound `O=c1[nH]c2ccccc2cc1CSc1ccc(Nc2nccc(-c3ccc(C(F)(F)F)cc3)n2)cc1`, the growth was 69.5% (inactive).

With `CN(C)c1ccc(/C=C/c2nc3ccccc3c(=O)n2CC(=O)Nc2ccccc2)cc1`, the growth was 64.3% (inactive).

With `Cc1ccc(-c2nc(Nc3ccc(C)c(S(N)(=O)=O)c3)c3ccccc3n2)cc1`, the growth was 87% (inactive).
